Rows were chosen to be rich in hits. Some 3.8% of all compounds tested hit in one or more screens of this group.
Yeast superoxide: caloric restriction mimetics inhibiting age-related superoxide in yeast. S. cerevisiae aged cells, superoxide DHE fluorescence; stronger effect = lower value. superoxide response (% of plate mean), % at 10 µM. actives 0.18% (n = 330,000). AID 2690;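 active means superoxide response under a set limit, about three screen SD below normal, cut at about 65% in these data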;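 further: yeast aged for seven days with compound at 30 °C before DHE staining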
tim10-1 inh: growth inhibitors of tim10-1 mutant yeast; S. cerevisiae tim10-1 ts strain growth, BacTiter-Glo, 24 h; inhibition, % at 20 µM; actives 2.2% (n = 330,000); AID 463190;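 active means inhibition of at least 40%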;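 further: mutant grown at 25 °C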
tim23-1 inh: growth inhibitors of tim23-1 mutant yeast; AID 463212; inhibition, % at 20 µM; S. cerevisiae tim23-1 growth, BacTiter-Glo luminescence, 24 h; actives 1.3% (n = 330,000);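 active means growth inhibition of the mutant yeast at or above 50%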;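 further: temperature-sensitive mutant grown at 25 °C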
NLRP3 yeast inh: blocks the NALP3 inflammasome reconstituted in yeast; inhibition, % at 10 µM; Yeast reconstituted NLRP3/ASC/caspase-1, beta-gal luminescence, 24 h; actives 0.39% (n = 330,000);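 active means inhibition of 50% or more; inactive means inhibition below 50%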
TIM10 inh: growth inhibitors of TIM10 yeast strain | S. cerevisiae TIM10 strain growth, BacTiter-Glo luminescence, 24 h | inhibition, % at 10 µM | actives 1.4% (n = 330,000) | AID 463195;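 active means inhibition of 40% or more at the single tested concentration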;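 further: wild-type TIM10 isogenic control strain grown at permissive 25 °C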
tim10-1 confirm: confirmation of tim10-1 mutant yeast growth inhibitors | shares compounds with tim10-1 inh | S. cerevisiae tim10-1 ts strain growth, BacTiter-Glo, 24 h | inhibition, % at 20 µM | actives 56% (n = 7,400);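 active means inhibition of yeast growth at or above a set limit in either of two repeat tests at 20 µM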;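 further: tim10-1 mutant grown at permissive 25 °C to find synthetic lethal compounds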
Numbers stand for hits; i = inactive; nt = not tested or not shown.

SMILES | Yeast superoxide | tim10-1 inh | tim23-1 inh | NLRP3 yeast inh | TIM10 inh | tim10-1 confirm
C/C(=N/NS(=O)(=O)c1ccccc1)c1ccc(Cl)cc1 | i | i | i | i | i | i
COc1ccc(NC(=O)c2cc([N+](=O)[O-])ccc2O)cc1 | i | 52.1 | i | i | i | 50.8
COc1ccc2cc(CCNC(=O)c3c(-c4ccccc4Cl)noc3C)c(=O)[nH]c2c1 | i | 41 | i | i | i | i
Fc1ccc(CNc2nc(-c3cccnc3)nc3ccccc23)cc1 | i | i | i | i | i | nt
N#CCC(CNc1ncc(C(F)(F)F)cc1Cl)OC(=O)c1cccc(C(F)(F)F)c1 (configuration not stated) | i | 42 | i | i | i | i
COc1cc2c(cc1OC)/C(=C/c1ccc(Br)cc1)C(=O)OC2 | i | 43 | i | i | i | i
Cc1cc2nc(C3CCN(C(=S)NCCCOC(C)C)CC3)[nH]c2cc1C | i | i | i | i | i | nt
COc1ccc(-n2c(SCC(=O)Nc3ccc4c(c3)OCO4)nc3ccccc3c2=O)cc1 | i | 40 | i | i | i | i
COc1cccc(/C=C/C(=O)NCc2cn3cc(Cl)ccc3n2)c1 | i | i | i | i | i | nt
N/C(=N\OC(=O)CCCOc1ccc(Cl)cc1Cl)c1ccccn1 | i | 59 | i | i | i | 39
COC(=O)c1ccc2nc(NC(=O)C(C)(C)C)sc2c1 | i | 42.2 | i | i | i | 35.0
O=C(Nc1cccc(S(=O)(=O)Nc2ccc(Cl)cc2)c1)c1cc2c(s1)CCCC2 | i | 40 | i | i | i | i
Cc1ccc(C)c(NC(=S)NNC(=O)c2cc3c(s2)CCC(C)C3)c1 (configuration not stated) | i | 44.1 | i | i | i | 33.7
COc1ccc(Cn2nnnc2CN2CCC(c3nc4ccccc4s3)CC2)cc1 | i | 41 | i | i | i | i
O=C(c1cc2ccccc2cc1O)N1CCN(c2ccccc2O)CC1 | i | i | i | i | i | nt
CSc1ccccc1OCc1cc(C(=O)N2CCCC(C)C2)no1 (configuration not stated) | i | i | i | i | i | nt
CCOc1ccc(/C=C2/C(=O)N(c3ccc(OC)cc3)C(=S)N2CC(=O)OC)cc1OCC | i | 41 | i | i | i | i
COc1cc(S(=O)(=O)N2CCN(c3ccccc3F)CC2)ccc1Cl | i | 42.7 | i | i | i | i
COc1ccccc1NC(CC(=O)c1ccccc1)C(=O)OCC(=O)c1ccc(F)cc1 (configuration not stated) | i | 45 | i | i | i | 40
O=C(CNS(=O)(=O)c1c(Cl)cccc1Cl)OCc1csc(-c2ccccc2)n1 | i | 47 | i | i | i | 32
CN(C(=O)c1nn(C)c2c1CSc1ccccc1-2)c1ccccc1Cl | i | 41 | i | i | i | i
O=C(CNc1ccc2ccccc2c1)N/N=C/c1ccc([N+](=O)[O-])o1 | i | 47.3 | i | i | i | 41.2
CC(C)(Oc1ccc(Cl)cc1)C(=O)O/N=C(\N)c1ccncc1 | i | 47 | i | i | i | i
O=C(CCl)Nc1ncc(S(=O)(=O)c2ccc([N+](=O)[O-])cc2)s1 | i | i | i | i | i | nt
O=C1CC(SCc2nc3ccccc3[nH]2)C(=O)N1c1cccc(Cl)c1 (configuration not stated) | i | 40.4 | i | i | i | 35.2
SMILES | Yeast superoxide | tim10-1 inh | tim23-1 inh | NLRP3 yeast inh | TIM10 inh | tim10-1 confirm
Cc1ccc(OCCn2c(C3CC(=O)N(Cc4ccccc4)C3)nc3ccccc32)cc1 (configuration not stated) | i | i | i | i | i | nt
N=c1n(N)c2ccccc2n1CC(=O)c1ccc(Br)cc1 | i | i | i | i | i | nt
COc1cc2ccccc2nn1 | i | i | i | i | i | nt
CC(OC(=O)c1ccc2ccccc2c1)C(=O)N(C)Cc1ccccc1 (configuration not stated) | i | i | i | i | i | nt
CCn1c(SCC(=O)N/N=C/c2ccc(OC)c(OC)c2)nc2ccccc21 | i | i | i | i | i | nt
S=C(N/N=C/c1ccccc1Cl)Nc1cccc(Cl)c1Cl | i | 41.5 | i | i | i | i
COC(=O)C1=CN(C(C)c2ccccc2)C=C(C(=O)OC)C1c1cc(OC)c(OC)c(OC)c1 (configuration not stated) | i | 43.1 | i | i | i | i

High-throughput results as filed in PubChem.
